Test results taken from the supplement of paper PMC12645437, “Orthogonal IMiD-Degron Pairs Induce Selective Protein Degradation in Cells” (ACS Chemical Biology, 2025).
Whole data set: some 8,300 sequences, median “log2 fold change of degron read counts, EGFP-low vs EGFP+ sorted cells (limma voom), compound-induced degradation” near -1.1, cut for the highest 2% near 3.2. This excerpt belongs to a sample that is enriched for the highest values.

T1: CRBN, Q96SW2
T1 chain: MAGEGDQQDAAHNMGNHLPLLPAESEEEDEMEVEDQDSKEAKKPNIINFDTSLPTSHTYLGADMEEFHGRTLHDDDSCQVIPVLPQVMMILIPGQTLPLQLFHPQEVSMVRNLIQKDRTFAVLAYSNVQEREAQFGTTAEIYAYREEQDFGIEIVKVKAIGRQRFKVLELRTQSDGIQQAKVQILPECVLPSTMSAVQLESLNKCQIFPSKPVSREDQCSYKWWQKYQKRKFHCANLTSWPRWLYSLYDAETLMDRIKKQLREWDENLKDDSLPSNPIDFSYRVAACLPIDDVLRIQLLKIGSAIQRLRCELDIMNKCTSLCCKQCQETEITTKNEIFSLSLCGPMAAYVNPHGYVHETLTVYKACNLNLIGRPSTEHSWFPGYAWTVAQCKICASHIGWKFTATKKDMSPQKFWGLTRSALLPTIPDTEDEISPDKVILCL

B1: 46L_47D_49E_50I_52G_53F_54L_55C_67L_, Q9UKT9 (peptide)
chain: LDCEICGFLCTQKGNLLRHIKL
B2: 46F_47A_49P_50Q_52G_53A_54F_55F_67L_, Q9UKT9 (peptide)
chain: FACPQCGAFFTQKGNLLRHIKL
B3: 46F_47W_49N_50Q_52G_53A_54E_55F_67L_, Q9UKT9 (peptide)
chain: FWCNQCGAEFTQKGNLLRHIKL
B4: 46F_47G_49E_50I_52G_53R_54G_55F_67L_, Q9UKT9 (peptide)
chain: FGCEICGRGFTQKGNLLRHIKL
B5: 46L_47G_49E_50I_52G_53F_54C_55C_67L_, Q9UKT9 (peptide)
chain: LGCEICGFCCTQKGNLLRHIKL
B6: 46F_47K_49E_50V_52G_53A_54H_55F_67L_, Q9UKT9 (peptide)
chain: FKCEVCGAHFTQKGNLLRHIKL
B7: 46L_47N_49P_50I_52G_53F_54N_55C_67L_, Q9UKT9 (peptide)
chain: LNCPICGFNCTQKGNLLRHIKL
B8: 46F_47C_49E_50V_52G_53A_54M_55F_67L_, Q9UKT9 (peptide)
chain: FCCEVCGAMFTQKGNLLRHIKL
B9: 46F_47W_49E_50V_52G_53A_54M_55F_67L_, Q9UKT9 (peptide)
chain: FWCEVCGAMFTQKGNLLRHIKL
B10: 46F_47T_49E_50V_52G_53A_54M_55F_67L_, Q9UKT9 (peptide)
chain: FTCEVCGAMFTQKGNLLRHIKL
B11: 46F_47Q_49N_50I_52G_53A_54N_55F_67L_, Q9UKT9 (peptide)
chain: FQCNICGANFTQKGNLLRHIKL
B12: 46F_47Y_49N_50Q_52G_53R_54C_55F_67L_, Q9UKT9 (peptide)
chain: FYCNQCGRCFTQKGNLLRHIKL
B13: 46L_47T_49N_50Q_52G_53F_54K_55C_67L_, Q9UKT9 (peptide)
chain: LTCNQCGFKCTQKGNLLRHIKL
B14: 46F_47S_49P_50I_52G_53R_54I_55F_67L_, Q9UKT9 (peptide)
chain: FSCPICGRIFTQKGNLLRHIKL
B15: 46F_47G_49P_50I_52G_53A_54I_55F_67L_, Q9UKT9 (peptide)
chain: FGCPICGAIFTQKGNLLRHIKL
B16: 46F_47T_49P_50I_52G_53R_54I_55F_67L_, Q9UKT9 (peptide)
chain: FTCPICGRIFTQKGNLLRHIKL
B17: 46F_47Y_49P_50I_52G_53A_54I_55F_67L_, Q9UKT9 (peptide)
chain: FYCPICGAIFTQKGNLLRHIKL
B18: 46F_47V_49P_50I_52G_53A_54I_55F_67L_, Q9UKT9 (peptide)
chain: FVCPICGAIFTQKGNLLRHIKL
B19: 46F_47Q_49P_50I_52G_53A_54I_55F_67L_, Q9UKT9 (peptide)
chain: FQCPICGAIFTQKGNLLRHIKL
B20: 46F_47S_49P_50I_52G_53A_54I_55F_67L_, Q9UKT9 (peptide)
chain: FSCPICGAIFTQKGNLLRHIKL
B21: 46F_47K_49P_50I_52G_53A_54I_55F_67L_, Q9UKT9 (peptide)
chain: FKCPICGAIFTQKGNLLRHIKL
B22: 46F_47G_49P_50I_52G_53R_54I_55F_67L_, Q9UKT9 (peptide)
chain: FGCPICGRIFTQKGNLLRHIKL

Molecular target: T1, CRBN, Q96SW2
Assay: log2 fold change of degron read counts, EGFP-low vs EGFP+ sorted cells (limma voom), compound-induced degradation; higher = more compound-induced degradation of the degron-EGFP fusion; degrons are variants of IKZF1/3 zinc finger 2; compound dose not given here
Details: Jurkat, 18 h
[1] = compound: compound 19 (5-tert-butyl-thalidomide)
[2] = compound: compound 22 (5-morpholino-thalidomide)
[3] = compound: compound 33 (diphenyl IMiD analogue)
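Further: pooled lentiviral library of zinc finger degron-EGFP fusions in mCherry-positive Jurkat cells, FACS-sorted after compound exposure, with degron abundance counted by next-generation sequencing.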

Sequence	log2 fold change of degron read counts [1]	log2 fold change of degron read counts [2]	log2 fold change of degron read counts [3]	log2 fold change of degron read counts (compound: thalidomide)
B1	-0.807	-1.38	-0.989	-0.479
B2	-0.715	-2.49	-1.05	-1.87
B3	-1.48	-2.56	-2.24	-2.85
B4	-1.02	-2.46	-2.04	-2.19
B5	-0.15	-0.36	-0.974	-0.994
B6	-2.01	-3.17	-2.55	-1.68
B7	0.0324	-0.534	-0.051	0.589
B8	1.54	1.34	1.7	0.852
B9	3.14	3.46	2.23	0.316
B10	-0.151	0.976	1.67	1.62
B11	-0.813	0.399	1.05	3.08
B12	-1.93	-2.09	-1.97	-2.28
B13	-2.23	-1.85	-2.34	-1.79
B14	-0.412	-0.447	1.06	0.174
B15	3.81	2.51	2.55	0.986
B16	-1.75	-0.494	0.959	1.17
B17	2.75	2.82	1.86	0.386
B18	-0.598	0.358	1.51	1.69
B19	-0.241	3.26	2.84	3.79
B20	1.58	1.34	2.26	0.935
B21	-2.31	-3.23	-3.09	-1.63
B22	3.47	1.77	0.585	-0.161
